From PubChem
A selection: hits, their analogues and other compounds. The true share with any hit is near 1.6%.
RXFP1 antagonist: qHTS Assay for Antagonists of the Relaxin Receptor RXFP1 | activity change, negative = inhibition, % at 57.5 µM | AID 1259400, 2018 | 350,000 compounds, 0.59% hits | HEK293-RXFP1, relaxin-stimulated cAMP HTRF, 30 min; stronger effect = lower value;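 active means activity change of -60% or lower, but not beyond a set lower limit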; further: on the % scale 0 is the no-effect control and ±100 the full control effect
Target sequence (Q9HBX9 whole entry, looked up): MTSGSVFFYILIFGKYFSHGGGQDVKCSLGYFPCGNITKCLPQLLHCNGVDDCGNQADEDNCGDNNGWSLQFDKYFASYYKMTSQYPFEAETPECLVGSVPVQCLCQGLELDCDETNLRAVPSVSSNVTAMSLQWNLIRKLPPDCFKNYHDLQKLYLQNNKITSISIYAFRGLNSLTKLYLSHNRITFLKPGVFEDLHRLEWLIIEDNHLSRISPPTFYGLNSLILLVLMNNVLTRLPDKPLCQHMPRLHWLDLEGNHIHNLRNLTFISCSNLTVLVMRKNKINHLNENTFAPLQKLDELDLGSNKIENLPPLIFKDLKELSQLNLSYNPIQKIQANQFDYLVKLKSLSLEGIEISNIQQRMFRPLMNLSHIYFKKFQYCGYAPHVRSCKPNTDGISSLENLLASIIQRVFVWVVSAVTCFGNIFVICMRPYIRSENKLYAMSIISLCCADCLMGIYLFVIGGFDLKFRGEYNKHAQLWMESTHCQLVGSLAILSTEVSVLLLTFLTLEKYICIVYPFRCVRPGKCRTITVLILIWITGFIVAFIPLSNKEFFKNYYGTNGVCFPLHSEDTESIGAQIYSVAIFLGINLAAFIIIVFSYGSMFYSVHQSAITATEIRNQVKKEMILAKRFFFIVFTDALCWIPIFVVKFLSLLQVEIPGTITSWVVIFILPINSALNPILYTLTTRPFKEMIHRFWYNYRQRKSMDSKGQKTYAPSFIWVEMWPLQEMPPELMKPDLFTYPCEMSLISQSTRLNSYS
gsp agonist: qHTS for Agonist of gsp, the Etiologic Mutation Responsible for Fibrous Dysplasia/McCune-Albright Syndrome: qHTS | gsp mutant cells, cAMP HTRF, 30 min | AID 624287, 2012 | Potency, µM (doses to about 76.9 µM), for inactives: at the highest dose activation (cAMP increase), actives largely listed as activators | 340,000 compounds, 0.13% hits; active means well fitted activation curve with a large enough effect; cell line not stated here;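 further: phosphodiesterase inhibitor Ro 20-1724 added with compounds to block cAMP breakdown; potency means the concentration at half of the fitted maximal effect; nearly all actives have a fitted effect of over 60% in size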
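Cells stably selected in G418 were plated at 2000/well, grown 16-24 hr, then given compounds in DMSO with the PDE inhibitor […] (300 uM solution added) for 30 min at 37C; cAMP was read by HTRF.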
Giardia killer: Small Molecules that selectively kill Giardia lamblia: qHTS. Giardia lamblia trophozoite viability. activity change, % at 7.66 µM, hits read low. 340,000 compounds, 0.15% hits; in the data active means activity change below about -80%;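 further: parasites exposed to compound for two days anaerobically before the ATP read; on the % scale 0 is the no-effect control and ±100 the full control effect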
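Anaerobic 48 hrs incubation at 37 deg C of 100 trophozoites/well with test compounds; ATPLite 1-Step luminescence, 15-30 min RT, reports cellular ATP as viability.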
RXFP1 agonist: qHTS Assay for Agonists of the Relaxin Receptor RXFP1 | Relaxin receptor 1 (Homo sapiens), Q9HBX9 | HEK293T-RXFP1 cAMP TR-FRET, 30 min; response scale: percent of porcine relaxin response, buffer zero | Potency, µM (highest dose often 57.5 µM), for the others: at the highest dose activation, actives largely listed as activators | 370,000 compounds, 0.3% hits | AID 2676, 2010; active means well fitted activation curve with a large enough effect; further: potency means the concentration at half of the fitted maximal effect; on the % scale 0 is the no-effect control and ±100 the full control effect; nearly all actives have a fitted effect of over 60% in size
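HEK293T cells stably expressing RXFP1 were pretreated with the PDE4 inhibitor Ro 20174, exposed to compounds for 30 min at 37C, lysed, and cAMP was read by TR-FRET. Data normalized to buffer (basal) and 29 nM porcine relaxin (100%).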
gsp antagonist: qHTS for Antagonists of gsp, the Etiologic Mutation Responsible for Fibrous Dysplasia/McCune-Albright Syndrome: qHTS. 340,000 compounds, 0.4% hits. Potency, µM (doses to about 76.9 µM), for the others: at the top dose activity change, negative = inhibition, hits mostly inhibitors. gsp-mutant cells, cAMP HTRF, 30 min; calls by dose curve; cell line not stated here;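 further: intracellular cAMP measured with PDE inhibitor Ro 20-1724 present during compound exposure; potency means the concentration at half of the fitted maximal effect; on the % scale 0 is the no-effect control and ±100 the full control effect; nearly all actives have a fitted effect of over 65% in size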
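Cells in G418 medium, seeded 16-24 h, 37C; buffer exchange to DPBS + 1 mM CaCl2, 0.5 mM MgCl2, 0.05% BSA; cpds in DMSO + […] (300 uM stock), 30 min 37C; HTRF cAMP detection.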
Coupling enz: qHTS Assay for Inhibitors of Fructose-1,6-bisphosphate Aldolase from Giardia Lamblia: Coupling assay counterscreen; coupling enzyme system counterscreen, AmpLite Red fluorescence; activity change, negative = inhibition, % at 58.2 µM, hits read low; 290,000 compounds, 0.67% hits; in the data active means activity change below about -30%; further: on the % scale 0 is the no-effect control and ±100 the full control effect
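First, compound is pin-transferred into glyceraldehyde-3-phosphate coupling-enzyme reagent at 57.5 uM final and held 10 min at RT. Next, substrate, coupling system and AmpLite Red are added. After 20 min RT, fluorescence (525/598 nm) is read.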
* marks the source's active call; other numbers are inactive results.

How did CC(=O)Nc1sc(/C(C#N)=C/c2ccc(Cl)c(Cl)c2)nc1-c1ccc(C)cc1 do in these assays?
RXFP1 antagonist: 4; gsp agonist: inconclusive; Giardia killer: 11; RXFP1 agonist: 18%; gsp antagonist: 6%; Coupling enz: -44*

What do the screens show for `COC(=O)c1ccc(Cn2cc(C(F)(F)F)cc([N+](=O)[O-])c2=O)cc1`?
RXFP1 antagonist: 9; gsp agonist: 3%; Giardia killer: -95*; RXFP1 agonist: 1%; gsp antagonist: 7%; Coupling enz: 0

What do the screens show for `CCOC(=O)COc1ccc2ccccc2c1/C=C/[N+](=O)[O-]`?
RXFP1 antagonist: inconclusive; gsp agonist: 0%; Giardia killer: 2; RXFP1 agonist: 2%; gsp antagonist: 8%; Coupling enz: -13

Results for C[C@@H](c1ccccc1)N1C(=O)[C@@H]2[C@H]3C(=CC[C@H]2C1=O)C(=O)[C@H]1O[C@H]1[C@H]3O ?
Coupling enz: -3

Results for Cc1cc(NS(=O)(=O)c2ccc(C(C)C)cc2)no1 ?
RXFP1 antagonist: 0; gsp agonist: inconclusive; Giardia killer: 7; RXFP1 agonist: -3%; gsp antagonist: -13%; Coupling enz: 3

What do the screens show for `Cc1cc(C)nc(NS(=O)(=O)c2ccc(NC(=O)CSc3nc(-c4ccccc4)c(C#N)c(=O)[nH]3)cc2)n1`?
RXFP1 antagonist: 19; gsp agonist: inconclusive; Giardia killer: -5; RXFP1 agonist: 18µM*; gsp antagonist: 28%; Coupling enz: 26

Results for COc1ccc2sc(N(Cc3cccnc3)C(=O)c3cccs3)nc2c1 ?
RXFP1 antagonist: -13; RXFP1 agonist: 2%

What do the screens show for `COc1cc(C2Nc3cccc4cccc(c34)N2)cc(OC)c1OC(C)=O`?
RXFP1 antagonist: inconclusive; gsp agonist: 7%; Giardia killer: -11; RXFP1 agonist: 0%; gsp antagonist: -6%; Coupling enz: -19

How did Cc1ccc(C(=O)N/C(=C\c2cccc([N+](=O)[O-])c2)C(=O)NC(Cc2ccccc2)C(=O)O)cc1 (stereo not given) do in these assays?
RXFP1 antagonist: -2; gsp agonist: -9%; Giardia killer: -18; RXFP1 agonist: 0%; gsp antagonist: -21%

How did O=c1oc2ccccc2c(NC2CCCCC2)c1NS(=O)(=O)c1ccc(F)c(Cl)c1 do in these assays?
RXFP1 antagonist: -63*; gsp agonist: inconclusive; Giardia killer: -6; RXFP1 agonist: 1%; gsp antagonist: -29%
